RN4220 kill: growth inhibition of S. aureus RN4220, primary screen, OD600; inhibition, % (concentration not given with the values); 16 h; actives 0.33% (n = 330,000); in the data active means inhibition above about 85%;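 further: plate controls were untreated cells for no effect and reference antibiotic for full effect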
DUSP3 inh: VHR1 phosphatase inhibitors, primary screen, biochemical, absorbance, uHTS. Dual specificity protein phosphatase 3 (Homo sapiens), P51452. recombinant VHR phosphatase, pNPP absorbance. inhibition, % at 13.3 µM. actives 0.52% (n = 290,000). AID 1654, 2009; in the data active means inhibition above about 50%
Target sequence (P51452 whole entry, looked up): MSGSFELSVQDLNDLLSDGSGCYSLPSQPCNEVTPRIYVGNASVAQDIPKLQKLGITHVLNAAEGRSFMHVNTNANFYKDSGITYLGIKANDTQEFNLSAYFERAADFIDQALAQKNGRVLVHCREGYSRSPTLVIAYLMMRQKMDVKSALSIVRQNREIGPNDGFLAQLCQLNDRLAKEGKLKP
CCHF vOTU inh: CCHFV vOTU protease inhibitors, primary screen, biochemical, Pep-AMC substrate, fluorescence; inhibition, % at 11.5 µM; actives 0.55% (n = 370,000); AID 651958, 2012; in the data active means inhibition above about 30%; further: 0% = vehicle wells with enzyme and 100% = no enzyme wells
PriA SSB inh: inhibitors of Klebsiella pneumoniae PriA binding to SSB C-terminal tail, primary screen, biochemical, AlphaScreen; PriA–SSB C-terminal tail interaction (Klebsiella pneumoniae); AlphaScreen SSBct-PriA binding, biotinylated peptide; inhibition, % at 33 µM; actives 0.6% (n = 430,000); AID 1272365, 2023; in the data active means inhibition mostly above about 37%, no sharp cut-off; inactive means mostly below about 20%;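 further: plate controls were negative control peptide for no effect and reference peptide for full effect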
ugtP null kill: growth inhibition of ugtP-null S. aureus, primary screen, RN4220 ugtP deletion, OD600; AID 1259309, 2017; 16 h; actives 0.54% (n = 330,000); growth inhibition, % (test concentration not listed); in the data active means growth inhibition above about 68%;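 further: plate controls were untreated wells for no effect and antibiotic for full effect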
* hit, by the source's call; . = not tested or not shown. Rows were chosen to be rich in hits. Some 1.5% of all compounds tested hit in one or more screens of this group.

SMILES | RN4220 kill | DUSP3 inh | CCHF vOTU inh | PriA SSB inh | ugtP null kill
CCCn1c(=O)c(C(=O)NNS(=O)(=O)c2ccc(Cl)cc2)c(O)c2ccccc21 | 99* | -8 | 11 | -6 | 100*
COc1ccc2nc(-c3ccc(OC)c(NS(=O)(=O)c4cccs4)c3)cn2n1 | . | . | . | -5 | .
Cc1cc(-c2nnc(SCC(=O)Nc3nccs3)o2)no1 | 2 | 15 | 1 | 78* | 4
O=C(NCCCn1ncccc1=O)c1ccc(F)cc1 | . | . | . | -4 | .
Cc1ccc(C(=O)N(Cc2ccccc2)c2ccccn2)cc1 | . | . | . | -15 | .
Cn1nc(C(=O)Nc2cc(Cl)ccc2N2CCCC2)c2ccccc2c1=O | 100* | . | -4 | 27 | 100*
COc1ccc(CNC(=O)NCc2nc(C)no2)cc1OC | . | . | . | 9 | .
Cc1ccc(-n2ccnc(SCC(=O)c3ccc(Br)cc3)c2=O)cc1 | . | . | . | 4 | .
C=C(C)C(O)CC/C(C)=C/Cc1c(O)ccc(C(=O)/C=C/c2ccc(O)cc2)c1O (stereo not given) | 99* | . | 13 | 3 | 91*
N#C/C(=C\c1ccc[nH]1)C(=O)Nc1ccccc1F | 3 | 19 | 15 | 2 | 1
C[C@@H]1CN([C@@H](C)CO)C(=O)c2cc(NC(=O)c3ccccc3)ccc2O[C@@H](C)CCCCO[C@@H]1CN(C)Cc1ccc(C(F)(F)F)cc1 | . | . | 42* | . | .
O=c1oc(-c2ccccc2)nc2sc3c(c12)CCC3 | 8 | 36 | 2 | -14 | -26
CCN1CCN(C(=S)NCCc2ccccc2)CC1 | 2 | 57* | -7 | -5 | 5
CCOC(=O)C1CN(S(=O)(=O)c2ccc(C)cc2)c2cc(S(=O)(=O)CC)ccc2O1 (stereo not given) | -1 | 14 | 2 | 2 | -1
Oc1nc(Nc2cccc(Cl)c2)sc1/C=C1\C=Nc2ccccc21 | 100* | 9 | 1 | -8 | 100*
Nc1c(-c2ccccc2)cnn1-c1cccc(Cl)c1 | 8 | 12 | -13 | -5 | 1
Cc1ccc(Nc2c(-c3ccc(N4CCOCC4)cc3)nc3ncccn23)cc1C | 4 | 11 | 5 | 0 | 6
CN(C)C(=O)N1CCN(c2nc(-c3ccccc3)cs2)CC1 | -2 | 53* | 4 | 7 | 7
COc1cccc(-c2nc(CS(=O)(=O)CC(=O)NCCCN3C(C)CCCC3C)c(C)o2)c1 (stereo not given) | -2 | 57* | 15 | -5 | -4
Cn1c(CSCc2ccc(Cl)cc2)n[nH]c1=S | 9 | 52* | 3 | -1 | 0
CCc1cc(=O)oc2cc(OCC(=O)NCCCn3ccnc3)ccc12 | -7 | 17 | -1 | 39* | -4
CCN1CCCc2cc(CN(CCN3CCOCC3)C(=S)Nc3ccc(C)cc3)ccc21 | 4 | 27 | 4 | 30 | 5
Cc1ccc(-c2csc3nnc(SCc4ccc5c(c4)OCO5)n23)cc1 | . | . | . | 7 | .
COc1cc(C)c(Br)cc1S(=O)(=O)NCc1cccs1 | 4 | 54* | 15 | -4 | -4
O=C(NC(=S)NC1CCS(=O)(=O)C1)c1ccc([N+](=O)[O-])cc1 (stereo not given) | . | . | . | 9 | .
SMILES | RN4220 kill | DUSP3 inh | CCHF vOTU inh | PriA SSB inh | ugtP null kill
COCCN1CCCc2ccc(NS(=O)(=O)c3ccc(C(C)(C)C)cc3)cc21 | . | . | . | 39* | .
O=C(COC(=O)c1ncc(Cl)c(Cl)c1Cl)Nc1ccccc1OC(F)F | -4 | -11 | 19 | -20 | -4
NC(=O)c1ccccc1OCC#CCNC(=O)Nc1ccccc1F | . | . | . | -6 | .
CSc1nccc(-c2nn(-c3ccc(Cl)cc3)ccc2=O)n1 | . | . | . | 53* | .
CCN(CC)c1ccc(NC(=O)Cn2c(C(C)NC(=O)c3ccccc3)nc3ccccc32)cc1 (stereo not given) | 2 | 55* | -12 | 0 | 2
CCCC(CCC)C(=O)N[C@H]1CC(=O)N(c2ccc(OC)c(OC)c2)C1 | . | . | . | -8 | .
Cc1onc(-c2ccccc2Cl)c1C(=O)NCCn1c(C)cc2ccccc21 | 0 | 13 | . | 87* | -10
CSc1ccc(-c2sc(Nc3cccc4ccccc34)n[n+]2-c2ccccc2)cc1 | -7 | 29 | 13 | 47* | 7
Clc1cc(-c2ccccn2)nc(-c2ccccn2)c1 | . | . | . | 64* | .
